# From paper PMC11062922 (Nature Chemical Biology, 2023)
# Like-named read-outs stand apart in the source and are kept apart here.
# Experiments:
# [1] = system: CDKL5; conditions: read-out: apparent Kd, n = 1
# [2] = system: CLK4; conditions: read-out: apparent Kd, n = 1
# [3] = compound concentrations:100 nM and 1000 nM (sheet 'Lestaurtinib' of Supplementary Table 1),run:Lestaurtinib_02577_R1,Plate:MR016
# [4] = compound concentrations:100 nM and 1000 nM (sheet 'Lestaurtinib' of Supplementary Table 1),run:Lestaurtinib_02577_R2,Plate:MR016
# [5] = compound concentrations:100 nM and 1000 nM (sheet 'Lestaurtinib' of Supplementary Table 1),run:Lestaurtinib_02584_R1,Plate:MR017
# [6] = compound concentrations:100 nM and 1000 nM (sheet 'Lestaurtinib' of Supplementary Table 1),run:Lestaurtinib_02584_R2,Plate:MR017
# [7] = compound concentrations:100 nM and 1000 nM (sheet 'Lestaurtinib' of Supplementary Table 1),run:Lestaurtinib_02584_R3,Plate:MR017
# [8] = compound concentrations:100 nM and 1000 nM (sheet 'Lestaurtinib' of Supplementary Table 1),run:Lestaurtinib_02606_R1,Plate:MR019
# [9] = compound concentrations:100 nM and 1000 nM (sheet 'Lestaurtinib' of Supplementary Table 1),run:Lestaurtinib_02624_R2,Plate:MR020
# [10] = compound concentrations:100 nM and 1000 nM (sheet 'Lestaurtinib' of Supplementary Table 1),run:Lestaurtinib_02766_R3,Plate:MR027
substance,measurement,setting,value
Lestaurtinib,potency estimated from few doses,[1]; [3],82.6 nM
same,potency estimated from few doses,[1]; [4],144 nM
same,potency estimated from few doses,[1]; [5],86.8 nM
same,potency estimated from few doses,[1]; [6],37.3 nM
same,potency estimated from few doses,[1]; [7],565 nM
same,potency estimated from few doses,"[1]; compound concentrations:100 nM and 1000 nM (sheet 'Lestaurtinib' of Supplementary Table 1),run:Lestaurtinib_02601_R1,Plate:MR018",966 nM
same,potency estimated from few doses,"[1]; compound concentrations:100 nM and 1000 nM (sheet 'Lestaurtinib' of Supplementary Table 1),run:Lestaurtinib_02601_R2,Plate:MR018",921 nM
same,potency estimated from few doses,"[1]; compound concentrations:100 nM and 1000 nM (sheet 'Lestaurtinib' of Supplementary Table 1),run:Lestaurtinib_02601_R3,Plate:MR018",143 nM
same,potency estimated from few doses,[1]; [8],58.1 nM
same,potency estimated from few doses,"[1]; compound concentrations:100 nM and 1000 nM (sheet 'Lestaurtinib' of Supplementary Table 1),run:Lestaurtinib_02606_R2,Plate:MR019",98.3 nM
same,potency estimated from few doses,"[1]; compound concentrations:100 nM and 1000 nM (sheet 'Lestaurtinib' of Supplementary Table 1),run:Lestaurtinib_02624_R1,Plate:MR020",75 nM
same,potency estimated from few doses,[1]; [9],137 nM
same,potency estimated from few doses,"[1]; compound concentrations:100 nM and 1000 nM (sheet 'Lestaurtinib' of Supplementary Table 1),run:Lestaurtinib_02741_R2,Plate:MR023",695 nM
same,potency estimated from few doses,"[1]; compound concentrations:100 nM and 1000 nM (sheet 'Lestaurtinib' of Supplementary Table 1),run:Lestaurtinib_02748_R3,Plate:MR024",149 nM
same,potency estimated from few doses,"[1]; compound concentrations:100 nM and 1000 nM (sheet 'Lestaurtinib' of Supplementary Table 1),run:Lestaurtinib_02752_R1,Plate:MR025",225 nM
same,potency estimated from few doses,"[1]; compound concentrations:100 nM and 1000 nM (sheet 'Lestaurtinib' of Supplementary Table 1),run:Lestaurtinib_02752_R3,Plate:MR025",226 nM
same,potency estimated from few doses,"[1]; compound concentrations:100 nM and 1000 nM (sheet 'Lestaurtinib' of Supplementary Table 1),run:Lestaurtinib_02765_R2,Plate:MR026",212 nM
same,potency estimated from few doses,[1]; [10],28.6 nM
same,potency estimated from few doses,"[1]; compound concentrations:100 nM and 1000 nM (sheet 'Lestaurtinib' of Supplementary Table 1),run:Lestaurtinib_02795_R2,Plate:MR022",1690 nM
same,potency estimated from few doses,"[1]; compound concentrations:100 nM and 1000 nM (sheet 'Lestaurtinib' of Supplementary Table 1),run:Lestaurtinib_02795_R3,Plate:MR022",55.9 nM
same,potency estimated from few doses,"[1]; compound concentrations:100 nM and 1000 nM (sheet 'Lestaurtinib' of Supplementary Table 1),run:Lestaurtinib_02802_R2,Plate:MR029",130 nM
same,potency estimated from few doses,"[1]; compound concentrations:100 nM and 1000 nM (sheet 'Lestaurtinib' of Supplementary Table 1),run:Lestaurtinib_02896_R1,Plate:MR030",336 nM
same,potency estimated from few doses,"[1]; compound concentrations:100 nM and 1000 nM (sheet 'Lestaurtinib' of Supplementary Table 1),run:Lestaurtinib_02896_R2,Plate:MR030",99.8 nM
same,potency estimated from few doses,"[1]; compound concentrations:100 nM and 1000 nM (sheet 'Lestaurtinib' of Supplementary Table 1),run:Lestaurtinib_02896_R3,Plate:MR030",1300 nM
same,potency estimated from few doses,"[1]; compound concentrations:100 nM and 1000 nM (sheet 'Lestaurtinib' of Supplementary Table 1),run:Lestaurtinib_03172_R1,Plate:MR031",298 nM
same,potency estimated from few doses,"[1]; compound concentrations:100 nM and 1000 nM (sheet 'Lestaurtinib' of Supplementary Table 1),run:Lestaurtinib_03172_R3,Plate:MR031",99.7 nM
same,potency estimated from few doses,"[1]; compound concentrations:100 nM and 1000 nM (sheet 'Lestaurtinib' of Supplementary Table 1),run:Lestaurtinib_03260_R2,Plate:MR033",460 nM
same,potency estimated from few doses,"[1]; compound concentrations:100 nM and 1000 nM (sheet 'Lestaurtinib' of Supplementary Table 1),run:Lestaurtinib_03260_R3,Plate:MR033",730 nM
same,potency estimated from few doses,"[2]; compound concentrations:100 nM and 1000 nM (sheet 'Lestaurtinib' of Supplementary Table 1),run:Lestaurtinib_02339_R1,Plate:MR001",43.2 nM
same,potency estimated from few doses,"[2]; compound concentrations:100 nM and 1000 nM (sheet 'Lestaurtinib' of Supplementary Table 1),run:Lestaurtinib_02339_R2,Plate:MR001",51.8 nM
same,potency estimated from few doses,"[2]; compound concentrations:100 nM and 1000 nM (sheet 'Lestaurtinib' of Supplementary Table 1),run:Lestaurtinib_02339_R3,Plate:MR001",29.6 nM
same,potency estimated from few doses,"[2]; compound concentrations:100 nM and 1000 nM (sheet 'Lestaurtinib' of Supplementary Table 1),run:Lestaurtinib_02364_R2,Plate:MR002",35.4 nM
same,potency estimated from few doses,"[2]; compound concentrations:100 nM and 1000 nM (sheet 'Lestaurtinib' of Supplementary Table 1),run:Lestaurtinib_02367_R2,Plate:MR003",78.8 nM
same,potency estimated from few doses,"[2]; compound concentrations:100 nM and 1000 nM (sheet 'Lestaurtinib' of Supplementary Table 1),run:Lestaurtinib_02367_R3,Plate:MR003",56.1 nM
same,potency estimated from few doses,"[2]; compound concentrations:100 nM and 1000 nM (sheet 'Lestaurtinib' of Supplementary Table 1),run:Lestaurtinib_02381_R1,Plate:MR004",62.4 nM
same,potency estimated from few doses,"[2]; compound concentrations:100 nM and 1000 nM (sheet 'Lestaurtinib' of Supplementary Table 1),run:Lestaurtinib_02381_R2,Plate:MR004",34.7 nM
same,potency estimated from few doses,"[2]; compound concentrations:100 nM and 1000 nM (sheet 'Lestaurtinib' of Supplementary Table 1),run:Lestaurtinib_02381_R3,Plate:MR004",51.1 nM
same,potency estimated from few doses,"[2]; compound concentrations:100 nM and 1000 nM (sheet 'Lestaurtinib' of Supplementary Table 1),run:Lestaurtinib_02407_R2,Plate:MR005",17 nM
same,potency estimated from few doses,"[2]; compound concentrations:100 nM and 1000 nM (sheet 'Lestaurtinib' of Supplementary Table 1),run:Lestaurtinib_02407_R3,Plate:MR005",22.9 nM
same,potency estimated from few doses,"[2]; compound concentrations:100 nM and 1000 nM (sheet 'Lestaurtinib' of Supplementary Table 1),run:Lestaurtinib_02422_R1,Plate:MR006",27.9 nM
same,potency estimated from few doses,"[2]; compound concentrations:100 nM and 1000 nM (sheet 'Lestaurtinib' of Supplementary Table 1),run:Lestaurtinib_02422_R3,Plate:MR006",48 nM
same,potency estimated from few doses,"[2]; compound concentrations:100 nM and 1000 nM (sheet 'Lestaurtinib' of Supplementary Table 1),run:Lestaurtinib_02437_R1,Plate:MR007",25 nM
same,potency estimated from few doses,"[2]; compound concentrations:100 nM and 1000 nM (sheet 'Lestaurtinib' of Supplementary Table 1),run:Lestaurtinib_02437_R2,Plate:MR007",71.7 nM
same,potency estimated from few doses,"[2]; compound concentrations:100 nM and 1000 nM (sheet 'Lestaurtinib' of Supplementary Table 1),run:Lestaurtinib_02438_R1,Plate:MR008",19.3 nM
same,potency estimated from few doses,"[2]; compound concentrations:100 nM and 1000 nM (sheet 'Lestaurtinib' of Supplementary Table 1),run:Lestaurtinib_02438_R3,Plate:MR008",141 nM
same,potency estimated from few doses,"[2]; compound concentrations:100 nM and 1000 nM (sheet 'Lestaurtinib' of Supplementary Table 1),run:Lestaurtinib_02443_R1,Plate:MR009",80.9 nM
same,potency estimated from few doses,"[2]; compound concentrations:100 nM and 1000 nM (sheet 'Lestaurtinib' of Supplementary Table 1),run:Lestaurtinib_02443_R2,Plate:MR009",75.8 nM
same,potency estimated from few doses,"[2]; compound concentrations:100 nM and 1000 nM (sheet 'Lestaurtinib' of Supplementary Table 1),run:Lestaurtinib_02473_R1,Plate:MR010",58 nM
same,potency estimated from few doses,"[2]; compound concentrations:100 nM and 1000 nM (sheet 'Lestaurtinib' of Supplementary Table 1),run:Lestaurtinib_02473_R2,Plate:MR010",35.2 nM
same,potency estimated from few doses,"[2]; compound concentrations:100 nM and 1000 nM (sheet 'Lestaurtinib' of Supplementary Table 1),run:Lestaurtinib_02482_R2,Plate:MR011",86.4 nM
same,potency estimated from few doses,"[2]; compound concentrations:100 nM and 1000 nM (sheet 'Lestaurtinib' of Supplementary Table 1),run:Lestaurtinib_02487_R2,Plate:MR012",73.6 nM
same,potency estimated from few doses,"[2]; compound concentrations:100 nM and 1000 nM (sheet 'Lestaurtinib' of Supplementary Table 1),run:Lestaurtinib_02496_R2,Plate:MR013",98.1 nM
same,potency estimated from few doses,"[2]; compound concentrations:100 nM and 1000 nM (sheet 'Lestaurtinib' of Supplementary Table 1),run:Lestaurtinib_02496_R3,Plate:MR013",54.4 nM
same,potency estimated from few doses,"[2]; compound concentrations:100 nM and 1000 nM (sheet 'Lestaurtinib' of Supplementary Table 1),run:Lestaurtinib_02566_R1,Plate:MR014",47.9 nM
same,potency estimated from few doses,"[2]; compound concentrations:100 nM and 1000 nM (sheet 'Lestaurtinib' of Supplementary Table 1),run:Lestaurtinib_02572_R1,Plate:MR015",74.6 nM
same,potency estimated from few doses,"[2]; compound concentrations:100 nM and 1000 nM (sheet 'Lestaurtinib' of Supplementary Table 1),run:Lestaurtinib_02572_R2,Plate:MR015",41.6 nM
same,potency estimated from few doses,"[2]; compound concentrations:100 nM and 1000 nM (sheet 'Lestaurtinib' of Supplementary Table 1),run:Lestaurtinib_02572_R3,Plate:MR015",53.8 nM
same,potency estimated from few doses,[2]; [3],877 nM
same,potency estimated from few doses,[2]; [4],830 nM
same,potency estimated from few doses,[2]; [5],65.8 nM
same,potency estimated from few doses,[2]; [6],67.9 nM
same,potency estimated from few doses,[2]; [7],44.4 nM
same,potency estimated from few doses,[2]; [8],78.2 nM
same,potency estimated from few doses,"[2]; compound concentrations:100 nM and 1000 nM (sheet 'Lestaurtinib' of Supplementary Table 1),run:Lestaurtinib_02606_R3,Plate:MR019",45.4 nM
same,potency estimated from few doses,[2]; [9],79.1 nM
same,potency estimated from few doses,"[2]; compound concentrations:100 nM and 1000 nM (sheet 'Lestaurtinib' of Supplementary Table 1),run:Lestaurtinib_02624_R3,Plate:MR020",55.4 nM
same,potency estimated from few doses,"[2]; compound concentrations:100 nM and 1000 nM (sheet 'Lestaurtinib' of Supplementary Table 1),run:Lestaurtinib_02724_R2,Plate:MR021",62.7 nM
same,potency estimated from few doses,"[2]; compound concentrations:100 nM and 1000 nM (sheet 'Lestaurtinib' of Supplementary Table 1),run:Lestaurtinib_02724_R3,Plate:MR021",76.1 nM
same,potency estimated from few doses,"[2]; compound concentrations:100 nM and 1000 nM (sheet 'Lestaurtinib' of Supplementary Table 1),run:Lestaurtinib_02741_R3,Plate:MR023",62 nM
same,potency estimated from few doses,"[2]; compound concentrations:100 nM and 1000 nM (sheet 'Lestaurtinib' of Supplementary Table 1),run:Lestaurtinib_02748_R2,Plate:MR024",132 nM
same,potency estimated from few doses,[2]; [10],69.4 nM
same,potency estimated from few doses,"[2]; compound concentrations:100 nM and 1000 nM (sheet 'Lestaurtinib' of Supplementary Table 1),run:Lestaurtinib_02768_R2,Plate:MR028",1150 nM
